# In PubChem BioAssay:
# Unmarked numbers belong to inactive results. The list shows a part of the results. Calls of active or inactive are those of the source.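 The calls were made as follows, unless noted: active = mean inhibition over 43.08%, the solvent-only control mean plus 3 SD; inactive = the rest.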
# Tests used:
# [1] = molecular target: Nuclear receptor coactivator 3 (Homo sapiens) (UniProt Q9Y6Q9); experiment: SRC3 coactivator transcriptional activity inhibitors, confirmation, cell-based, luminescence, quadruplicate (AID 588792); conditions: HEK293 GAL4-SRC3 luciferase reporter, at 3.6 µM, active compounds read high;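 also: 0% = DMSO treated cells and 100% = gossypol at 36 µM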
# Nuclear receptor coactivator 3 (Homo sapiens), sequence (Q9Y6Q9 whole entry, looked up, the tested form may be a part): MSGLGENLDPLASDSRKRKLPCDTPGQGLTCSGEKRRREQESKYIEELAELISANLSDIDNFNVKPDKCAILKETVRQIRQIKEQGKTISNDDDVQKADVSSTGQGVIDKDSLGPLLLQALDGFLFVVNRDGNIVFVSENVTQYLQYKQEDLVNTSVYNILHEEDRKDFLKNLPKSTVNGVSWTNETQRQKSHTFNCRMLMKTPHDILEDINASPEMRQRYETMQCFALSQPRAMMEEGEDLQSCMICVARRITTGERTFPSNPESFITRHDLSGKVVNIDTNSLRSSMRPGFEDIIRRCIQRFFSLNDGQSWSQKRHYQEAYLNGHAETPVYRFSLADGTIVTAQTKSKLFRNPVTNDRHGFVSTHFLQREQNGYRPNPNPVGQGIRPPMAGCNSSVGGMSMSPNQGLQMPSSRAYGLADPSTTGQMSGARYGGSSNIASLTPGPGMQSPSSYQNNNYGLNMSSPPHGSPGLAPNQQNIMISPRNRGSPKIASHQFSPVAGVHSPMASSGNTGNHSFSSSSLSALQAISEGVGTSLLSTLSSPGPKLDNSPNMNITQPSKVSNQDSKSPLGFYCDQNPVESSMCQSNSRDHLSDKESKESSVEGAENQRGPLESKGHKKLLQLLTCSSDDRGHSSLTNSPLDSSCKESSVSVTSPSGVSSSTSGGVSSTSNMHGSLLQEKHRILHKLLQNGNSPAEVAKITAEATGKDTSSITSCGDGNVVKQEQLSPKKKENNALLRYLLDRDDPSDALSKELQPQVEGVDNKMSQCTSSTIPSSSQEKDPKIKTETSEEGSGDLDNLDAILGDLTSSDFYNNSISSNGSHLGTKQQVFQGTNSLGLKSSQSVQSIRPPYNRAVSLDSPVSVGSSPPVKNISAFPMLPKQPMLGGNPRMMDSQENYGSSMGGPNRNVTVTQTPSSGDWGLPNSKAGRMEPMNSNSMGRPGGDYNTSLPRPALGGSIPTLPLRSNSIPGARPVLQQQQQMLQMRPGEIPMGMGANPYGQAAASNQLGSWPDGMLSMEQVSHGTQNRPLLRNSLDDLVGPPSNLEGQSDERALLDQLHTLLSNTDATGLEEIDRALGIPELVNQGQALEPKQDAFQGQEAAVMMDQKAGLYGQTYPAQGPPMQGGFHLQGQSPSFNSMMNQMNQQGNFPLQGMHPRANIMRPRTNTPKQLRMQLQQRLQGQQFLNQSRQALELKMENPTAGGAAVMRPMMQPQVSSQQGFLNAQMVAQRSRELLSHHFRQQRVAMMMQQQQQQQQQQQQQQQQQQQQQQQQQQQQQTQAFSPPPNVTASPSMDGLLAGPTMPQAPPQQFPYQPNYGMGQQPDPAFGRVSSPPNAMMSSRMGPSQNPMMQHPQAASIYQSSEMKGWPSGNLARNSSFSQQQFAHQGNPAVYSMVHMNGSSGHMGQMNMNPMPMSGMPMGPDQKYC
# [2] = system: transactivating tegument protein VP16 (Human herpesvirus 1), Gal4-VP16 luciferase reporter; experiment: VP16 transactivation inhibitors, counter-screen for SRC3 inhibitor project, cell-based, luminescence, high throughput (AID 588794; in the data active = inhibition above about 30%); conditions: mammalian cells, VP16-driven luciferase reporter luminescence; at 3.6 µM; active compounds read high
# [3] = molecular target: Nuclear receptor coactivator 1 (Homo sapiens) (UniProt Q15788); experiment: SRC1 coactivator transcriptional activity inhibitors, confirmation, cell-based, luminescence, quadruplicate (AID 588820;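 active = mean inhibition above 46.68%, the untreated control wells mean plus 3 SD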;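 also: 0% = DMSO wells and 100% = gossypol 36 µM treated wells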); conditions: HEK293 GAL4-SRC1 luciferase reporter, at 3.6 µM, active compounds read high
# Nuclear receptor coactivator 1 (Homo sapiens), sequence (Q15788 whole entry, looked up, the tested form may be a part): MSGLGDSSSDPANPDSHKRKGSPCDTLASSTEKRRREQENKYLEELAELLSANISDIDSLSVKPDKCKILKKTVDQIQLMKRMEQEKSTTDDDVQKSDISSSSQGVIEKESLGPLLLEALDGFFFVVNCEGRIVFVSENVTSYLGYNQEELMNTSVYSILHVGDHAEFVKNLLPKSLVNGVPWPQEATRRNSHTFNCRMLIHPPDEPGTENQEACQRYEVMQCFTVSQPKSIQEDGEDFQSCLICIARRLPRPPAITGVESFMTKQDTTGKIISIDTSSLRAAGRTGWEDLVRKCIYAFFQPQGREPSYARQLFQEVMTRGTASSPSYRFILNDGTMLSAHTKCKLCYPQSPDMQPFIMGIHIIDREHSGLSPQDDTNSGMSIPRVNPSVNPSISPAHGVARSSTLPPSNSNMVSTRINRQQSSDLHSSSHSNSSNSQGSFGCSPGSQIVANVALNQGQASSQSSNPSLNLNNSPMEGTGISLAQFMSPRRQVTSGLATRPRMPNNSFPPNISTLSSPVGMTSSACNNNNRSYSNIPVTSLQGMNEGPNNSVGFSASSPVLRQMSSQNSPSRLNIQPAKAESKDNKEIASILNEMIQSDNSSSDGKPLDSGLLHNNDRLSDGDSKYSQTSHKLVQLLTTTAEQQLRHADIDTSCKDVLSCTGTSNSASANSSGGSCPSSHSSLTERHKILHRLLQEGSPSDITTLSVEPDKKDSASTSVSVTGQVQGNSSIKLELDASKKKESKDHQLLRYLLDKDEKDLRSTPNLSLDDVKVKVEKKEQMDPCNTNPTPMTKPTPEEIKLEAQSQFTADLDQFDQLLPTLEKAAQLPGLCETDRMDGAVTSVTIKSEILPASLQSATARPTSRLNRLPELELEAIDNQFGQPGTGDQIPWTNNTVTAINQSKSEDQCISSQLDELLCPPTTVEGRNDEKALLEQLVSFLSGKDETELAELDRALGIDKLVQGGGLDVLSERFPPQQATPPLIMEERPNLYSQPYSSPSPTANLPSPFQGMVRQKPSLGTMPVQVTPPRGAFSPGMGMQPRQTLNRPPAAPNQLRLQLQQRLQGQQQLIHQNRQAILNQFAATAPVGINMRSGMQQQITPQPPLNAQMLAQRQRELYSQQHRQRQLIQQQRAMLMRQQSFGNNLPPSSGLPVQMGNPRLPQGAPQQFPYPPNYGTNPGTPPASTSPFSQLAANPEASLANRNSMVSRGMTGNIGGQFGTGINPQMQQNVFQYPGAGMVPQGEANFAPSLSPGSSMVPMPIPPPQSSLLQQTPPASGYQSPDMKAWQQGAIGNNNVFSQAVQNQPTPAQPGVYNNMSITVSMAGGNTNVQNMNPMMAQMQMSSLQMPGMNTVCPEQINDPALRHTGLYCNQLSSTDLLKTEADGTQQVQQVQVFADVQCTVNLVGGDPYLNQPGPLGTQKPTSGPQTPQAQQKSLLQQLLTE
# [4] = VP16 transactivation inhibitors, counter-screen for SRC1 inhibitor project, cell-based, luminescence, high throughput (AID 588824; in the data active = inhibition above about 25%); conditions: cell-based VP16 transactivation luciferase luminescence; at 3.6 µM; active compounds read high
# [5] = StAR promoter reporter inhibitors, counter-screen for LRH-1 inverse agonist project, cell-based, luminescence, high throughput (AID 651611; in the data active = inhibition above about 28%); conditions: StAR promoter luciferase reporter counterscreen, at 3.6 µM, active compounds read high
# [6] = molecular target: Nuclear receptor subfamily 5 group A member 2 (Homo sapiens) (UniProt O00482); experiment: LRH-1 (NR5A2) inverse agonists, retest, confirmation, cell-based, luminescence (AID 651613; in the data active = inhibition above about 42%;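 also: HEK293T cells co-transfected with LRH-1 and StAR promoter luciferase reporter; 0% = vehicle wells and 100% = parental cells lacking receptor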); conditions: cell-based LRH-1 luciferase reporter, inverse agonism; at 3.6 µM; active compounds read high
# Nuclear receptor subfamily 5 group A member 2 (Homo sapiens), sequence (O00482 whole entry, looked up): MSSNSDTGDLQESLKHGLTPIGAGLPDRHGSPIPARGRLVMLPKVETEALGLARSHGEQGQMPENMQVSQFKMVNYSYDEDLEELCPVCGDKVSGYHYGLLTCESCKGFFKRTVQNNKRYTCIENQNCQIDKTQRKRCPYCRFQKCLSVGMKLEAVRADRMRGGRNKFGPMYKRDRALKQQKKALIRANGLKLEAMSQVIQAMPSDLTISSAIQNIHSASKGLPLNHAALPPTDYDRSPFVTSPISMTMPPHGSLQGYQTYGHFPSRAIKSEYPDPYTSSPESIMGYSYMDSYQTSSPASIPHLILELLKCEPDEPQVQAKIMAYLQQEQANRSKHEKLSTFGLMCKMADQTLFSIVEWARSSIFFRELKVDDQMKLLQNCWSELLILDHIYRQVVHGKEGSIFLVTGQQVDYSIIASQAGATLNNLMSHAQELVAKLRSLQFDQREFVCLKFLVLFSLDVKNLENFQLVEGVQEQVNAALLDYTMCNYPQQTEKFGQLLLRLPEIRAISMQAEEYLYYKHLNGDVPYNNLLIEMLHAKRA
# [7] = molecular target: Steroidogenic factor 1 (Homo sapiens) (UniProt Q13285); experiment: SF1 (NR5A1) inverse agonists, counter-screen for LRH-1 inverse agonist project, cell-based, luminescence, high throughput (AID 651614; in the data active = inhibition above about 44%;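 also: cells cotransfected with StAR promoter reporter and SF1 expression vector; 0% = vehicle on cells with receptor and 100% = vehicle on cells lacking receptor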); conditions: cell-based SF1 luciferase reporter, at 3.6 µM, active compounds read high
# Steroidogenic factor 1 (Homo sapiens), sequence (Q13285 whole entry, looked up, the tested form may be a part): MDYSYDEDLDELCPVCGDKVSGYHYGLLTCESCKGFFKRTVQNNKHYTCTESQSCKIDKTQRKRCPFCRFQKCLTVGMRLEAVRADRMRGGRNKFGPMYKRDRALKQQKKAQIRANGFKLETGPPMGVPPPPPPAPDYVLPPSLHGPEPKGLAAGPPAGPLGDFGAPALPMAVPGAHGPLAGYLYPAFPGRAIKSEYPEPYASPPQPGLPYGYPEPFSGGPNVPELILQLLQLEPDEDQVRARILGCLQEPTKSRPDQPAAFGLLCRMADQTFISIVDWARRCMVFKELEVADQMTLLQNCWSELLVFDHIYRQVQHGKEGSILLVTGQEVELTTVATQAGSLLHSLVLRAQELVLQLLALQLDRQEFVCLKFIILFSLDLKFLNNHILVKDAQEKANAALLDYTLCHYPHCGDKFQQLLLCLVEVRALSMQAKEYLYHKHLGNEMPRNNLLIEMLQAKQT
# [8] = VP16 transactivation reporter inhibitors, counter-screen for LRH-1 inverse agonist project, cell-based, luminescence, high throughput (AID 651615; in the data active = inhibition above about 33%); conditions: Gal4-VP16 luciferase reporter cells, at 3.6 µM, active compounds read high
# [9] = molecular target: Photoreceptor-specific nuclear receptor (Homo sapiens) (UniProt Q9Y5X4); experiment: NR2E3 agonist confirmation in cells, cell-based, luminescence, CHO-S two-hybrid (AID 624378;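 active = average inhibition above a cutoff equal to the mean inhibition of all tested compounds plus one SD, cut at about 70% in these data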;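 also: 0% = DMSO in NR2E3 cells and 100% = DMSO in cells lacking NR2E3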); conditions: CHO-S mammalian two-hybrid NR2E3-NCOR, luciferase luminescence; at 3.98 µM; active compounds read high
# Photoreceptor-specific nuclear receptor (Homo sapiens), sequence (Q9Y5X4 whole entry, looked up, the tested form may be a part): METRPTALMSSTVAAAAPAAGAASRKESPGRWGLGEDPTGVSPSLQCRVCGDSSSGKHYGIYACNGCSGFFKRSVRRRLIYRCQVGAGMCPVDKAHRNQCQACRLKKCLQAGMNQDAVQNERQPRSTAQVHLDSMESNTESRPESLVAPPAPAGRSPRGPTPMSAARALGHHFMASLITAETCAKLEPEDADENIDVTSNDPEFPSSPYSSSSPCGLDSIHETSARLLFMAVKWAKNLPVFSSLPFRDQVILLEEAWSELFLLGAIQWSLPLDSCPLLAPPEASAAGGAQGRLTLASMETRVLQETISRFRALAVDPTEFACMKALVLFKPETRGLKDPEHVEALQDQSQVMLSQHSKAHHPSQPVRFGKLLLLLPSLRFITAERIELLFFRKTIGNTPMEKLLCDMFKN
# [10] = GAL4-VP16 reporter modulators, confirmation, counter-screen for NR2E3 agonist project, cell-based, luminescence, CHO-S, high throughput (AID 624379;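 active = mean inhibition above a cutoff equal to the average over all tested compounds plus one standard deviation, cut at about 70% in these data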;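 also: 0% = DMSO with VP16-transfected cells and 100% = DMSO with cells lacking VP16; higher means less reporter light so more repression of VP16 activity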); conditions: CHO-S GAL4-VP16 luciferase reporter, at 3.98 µM, active compounds read high
smiles,measurement,setting,value
CC(=NCc1ccc2c(c1)OCO2)c1c(O)n(-c2ccccc2)c(=O)[nH]c1=O,inhibition,[1],-6%
same,inhibition,[2],13.8%
CCOc1ccc(-c2c(C)n(-c3ccc(OCC)cc3)c3[n+]2CCCCC3)cc1,inhibition,[1],96.3% (active)
same,inhibition,[2],89% (active)
same,inhibition,[3],74% (active)
same,inhibition,[4],87.2% (active)
COc1ccc(-n2c(O)c(C(C)=NCCCn3ccnc3)c(=O)[nH]c2=O)cc1,inhibition,[1],31.6%
same,inhibition,[2],32.6% (active)
Cc1cc(C)cc(NC2=NCCCS2)c1,inhibition,[1],-10.4%
same,inhibition,[2],1.9%
O=C(CSC1c2ccccc2-c2ccccc21)N/N=C/c1ccccc1O,inhibition,[1],17.4%
same,inhibition,[2],21.9%
same,inhibition,[3],13.8%
same,inhibition,[4],18%
CC(C)(C)c1cc(C=C(C#N)C#N)cc(C(C)(C)C)c1O,inhibition,[1],64.3% (active)
same,inhibition,[2],82.4% (active)
same,inhibition,[3],0.93%
same,inhibition,[4],81% (active)
same,inhibition,[5],80.2% (active)
same,inhibition,[6],102% (active)
same,inhibition,[7],91.4% (active)
same,inhibition,[8],88.2% (active)
CC(C)CC(NC(=O)CCCNC(=O)CCC(=O)OC1O[C@H]2OC3(C)CC[C@H]4[C@H](C)CCC(C1C)C24OO3)C(=O)O (stereo partly drawn),inhibition,[1],54.4% (active)
same,inhibition,[2],77.2% (active)
same,inhibition,[3],53.3% (active)
same,inhibition,[4],76.9% (active)
same,inhibition,[5],72.2% (active)
same,inhibition,[6],101% (active)
same,inhibition,[7],91% (active)
same,inhibition,[8],86.4% (active)
CN(C)c1ccc(C(=O)N/N=C/C23CC[C@@H](O)CC2(O)CC[C@@H]2[C@@H]3CCC3(C)C(C4=CC(=O)OC4)CCC23O)cc1 (stereo partly drawn),inhibition,[1],1.62%
same,inhibition,[2],23.4%
same,inhibition,[3],-57.9%
same,inhibition,[4],7.1%
CC1=C(N2CC2)C(=O)C(CO)=C(N2CC2)C1=O,inhibition,[1],96.1% (active)
same,inhibition,[2],91.2% (active)
same,inhibition,[3],86.1% (active)
same,inhibition,[4],93% (active)
CN1CCN(c2ncnc3ccc(Br)cc23)CC1,inhibition,[1],42.3%
same,inhibition,[2],37.6% (active)
same,inhibition,[3],31.2%
same,inhibition,[4],33.4% (active)
O=c1[nH]c2ccccc2n1C1CCN(C(c2ccccc2)c2nnnn2Cc2ccccc2)CC1 (stereo not drawn),inhibition,[1],64.1% (active)
same,inhibition,[2],16.8%
same,inhibition,[3],-21.5%
same,inhibition,[4],15.1%
same,inhibition,[9],30.7%
same,inhibition,[10],4.07%
